Many of the other results were omitted from the sample, so hits are more common in it than they were.
Sa growth inh – S. aureus growth inhibition; S. aureus RN4220 growth, OD600, 20 h, 42 °C; stronger effect = lower value; relative growth, % (no concentration beside the values); 0.53% of 170,000 active; AID 720641;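 active means relative growth at most 50% at the other temperature and 20+ points below 30 °C, or under 10% at both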
S aureus helic – S. aureus DNA helicase inhibition | purified S. aureus helicase, fluorescence unwinding assay | inhibition, % (no concentration beside the values) | 0.05% of 120,000 active; in the data active means inhibition above about 25%, passing the limit was not always enough;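 further: 0% = mean of negative control wells and 100% = mean of positive control wells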
* hit, by the source's call.

O=C(OC1CCOC1=O)c1ccccc1 (configuration not stated) was read as Sa growth inh 75 and S aureus helic 10.
Screening CN(C)C1(CNC(=O)c2cccc(NS(=O)(=O)c3ccc4c(c3)OCCO4)c2)CCCCC1 returned Sa growth inh 88 and S aureus helic -4.
`COc1ccc(NC(=O)CN=C2NS(=O)(=O)C(c3ccc(F)cc3)=C2C)cc1` gave Sa growth inh 96 and S aureus helic -2.
For O=S1(=O)C=C(Sc2nnnn2-c2ccccc2)c2ccccc21 the results were Sa growth inh -1.7* and S aureus helic 4.
CC[C@H]1OC(=O)[C@H](C)[C@@H](O[C@H]2C[C@@](C)(OC)[C@@H](O)[C@H](C)O2)[C@H](C)[C@@H](O[C@@H]2O[C@H](C)C[C@H](N(C)C)[C@H]2O)C(C)(O)C[C@@H](C)CN(C)[C@H](C)[C@@H](O)[C@]1(C)O (some centres not stated) was read as Sa growth inh -0.4*.
Cc1ccc(OCc2nc(CC(=O)O)cs2)cc1 was read as Sa growth inh 105 and S aureus helic 23.
O=C(Nc1ccncc1)c1cc(-c2ccccc2)oc1C(F)(F)F was read as Sa growth inh 84.
COc1ccc(-c2n[nH]c(=S)o2)cc1OC was read as Sa growth inh 93 and S aureus helic -15.
For S=C(Nc1cccc(Cl)c1)Nc1cccc(Cl)c1 the results were Sa growth inh 0.0*.
COc1cc(SC)ccc1C(=O)N1CCc2ccccc2C1 was read as Sa growth inh 120 and S aureus helic 15.
For COC(=O)c1sc(N2CCCC2)c(C#N)c1-c1cccs1 the results were Sa growth inh 103.
For CSCc1nnc(NC(=O)c2ccc(S(=O)(=O)N(CC(C)C)CC(C)C)cc2)o1 the results were Sa growth inh -0.4* and S aureus helic 4.
CCN(Cc1ccc(OC)c(F)c1)C(=O)c1ccccc1-n1cnnn1 was read as Sa growth inh 81 and S aureus helic -4.
O=C(O)CCC(=O)CCN1CCCCC1 was read as Sa growth inh 91 and S aureus helic -1.
CCSc1nsc(NC(=O)Nc2cccc(F)c2)n1 was read as Sa growth inh -0.7* and S aureus helic -6.
CC1CCCCN1S(=O)(=O)c1cccs1 (configuration not stated) was read as Sa growth inh 105 and S aureus helic -17.
CCn1cc(C(=O)O)c(=O)c2cc(F)c(N3CCN(C(C)=O)CC3)cc21 was read as Sa growth inh 83 and S aureus helic -11.
Screening COC(=O)[C@H](C)NC(=O)c1ccc(S(=O)(=O)N2CCOCC2)cc1 returned Sa growth inh 97 and S aureus helic 7.
Screening N#Cc1c(NC(=O)C(F)(F)F)sc2c1CCCC2 returned Sa growth inh -1.0* and S aureus helic 4.
Screening O=C(N[C@@H](CO)[C@H](O)c1ccc([N+](=O)[O-])cc1)C(Cl)Cl returned Sa growth inh 0.2*.
Screening CCc1nnc(NC(=O)c2ccc(S(=O)(=O)N3CC(C)CC(C)C3)cc2)o1 (configuration not stated) returned Sa growth inh 9.0* and S aureus helic 6.
For CN(C)c1ccc(C=Nc2ccc(C(=O)O)cc2)cc1 the results were Sa growth inh 105 and S aureus helic -20.
CN1C(=O)c2ccccc2N(C)C1c1ccc(F)cc1 (configuration not stated) was read as Sa growth inh 116 and S aureus helic 10.
`Cc1ccc(-c2nnc(NC(=O)c3ccc(S(=O)(=O)N4CCCC4)cc3)o2)c(C)c1` gave Sa growth inh 1.6* and S aureus helic 3.
For O=C(OCC(=O)N1CCCCC1)c1ccc(O)cc1 the results were Sa growth inh 128 and S aureus helic 11.
For CCOc1ccc(C2C(C#N)=C(SC)NC(=O)C2C(=O)OC)cc1 (configuration not stated) the results were S aureus helic -16.
Screening COc1ccc(CC(=O)Nc2sccc2C(N)=O)cc1 returned Sa growth inh 102 and S aureus helic -6.
CCN(CC)c1ccc2c(C)c(CO)c(=O)oc2c1 was read as Sa growth inh 102 and S aureus helic -44.
For CC1C(C#N)=C(N)SC(N)=C1C#N the results were Sa growth inh 44 and S aureus helic -198.
For CCCCCN1C(C(=O)c2ccccc2)=C(OC(=O)CC)c2ccccc2S1(=O)=O the results were Sa growth inh -0.5*.
`Cc1ccccc1-c1nnc2n1C(C)(C)Cc1ccccc1-2` gave Sa growth inh 98 and S aureus helic 18.
S=C(N/N=C/c1cccnc1)NC1CCCCC1 was read as Sa growth inh 82 and S aureus helic -4.
`O=C(O)CCN1C(=O)CCC1=O` gave Sa growth inh 97 and S aureus helic 4.
For O=C1c2ccccc2C(=O)c2c1oc1c3c(ccc21)OCN(C1CCCC1)C3 the results were Sa growth inh 97 and S aureus helic 32.
For CO[C@H]1/C=C/O[C@@]2(C)Oc3c(C)c(O)c4c(O)c(c(C=NN5CCN(C)CC5)c(O)c4c3C2=O)NC(=O)/C(C)=C\C=C\C(C)[C@H](O)[C@@H](C)[C@@H](O)[C@@H](C)[C@@H](OC(C)=O)[C@@H]1C (some centres not stated) the results were Sa growth inh 1.3*.
c1coc(C2=NCCN2)c1 was read as Sa growth inh 87 and S aureus helic 9.

Bioassay records (PubChem)
